Screening data: PubChem BioAssay, several laboratories
In the library only some 2.8% were active in any assay of this set; here they are far more common.
HSP90 refold inh – HSP90 inhibitors, primary screen, cell lysate, luminescence; Heat shock protein HSP 90 (rabbit reticulocyte lysate; luciferase refolding); Rabbit reticulocyte lysate, luciferase refolding luminescence, 3 h; inhibition, % at 5.6 µM; hit rate 0.91% among 290,000; AID 1789, 2009;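 active = inhibition above the screen-wide mean plus 3 SD, computed separately per campaign, cut at about 16% in these data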;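 also: 0% = DMSO wells and 100% = 60 µM geldanamycin wells; inhibitors lower the luminescence because luciferase stays unfolded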
SENP8 block-1 – human SENP8 protease inhibitors, primary screen, biochemical, fluorescence, Nedd8 protein substrate, uHTS; inhibition, % at 20 µM; hit rate 0.64% among 360,000; recombinant SENP8; Sentrin-specific protease 8 (Homo sapiens), Q96LD8; in the data active = inhibition mostly above about 40%, no sharp cut-off; inactive = mostly below about 27%
Target sequence (Q96LD8 whole entry, looked up): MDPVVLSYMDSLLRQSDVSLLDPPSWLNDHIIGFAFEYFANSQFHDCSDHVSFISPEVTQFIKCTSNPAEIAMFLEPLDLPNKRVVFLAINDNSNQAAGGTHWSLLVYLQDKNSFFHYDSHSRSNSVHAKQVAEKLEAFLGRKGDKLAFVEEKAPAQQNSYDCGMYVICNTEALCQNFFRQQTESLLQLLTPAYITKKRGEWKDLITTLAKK
SENP7 block – SENP7 protease inhibitors, primary screen, biochemical, luminescence, uHTS | hit rate 1.5% among 330,000 | Sentrin-specific protease 7 (Homo sapiens), Q9BQF6 | AID 434973, 2010 | recombinant SENP7, Z-RLRGG-aminoluciferin luminescence, 40 min | inhibition, % at 5 µM;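 active = inhibition above about 50% at the single test dose, limit read from the data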;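 also: plate controls were DMSO with enzyme for no effect and no enzyme buffer wells for full effect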
Target sequence (Q9BQF6 706-1050 limits assumed): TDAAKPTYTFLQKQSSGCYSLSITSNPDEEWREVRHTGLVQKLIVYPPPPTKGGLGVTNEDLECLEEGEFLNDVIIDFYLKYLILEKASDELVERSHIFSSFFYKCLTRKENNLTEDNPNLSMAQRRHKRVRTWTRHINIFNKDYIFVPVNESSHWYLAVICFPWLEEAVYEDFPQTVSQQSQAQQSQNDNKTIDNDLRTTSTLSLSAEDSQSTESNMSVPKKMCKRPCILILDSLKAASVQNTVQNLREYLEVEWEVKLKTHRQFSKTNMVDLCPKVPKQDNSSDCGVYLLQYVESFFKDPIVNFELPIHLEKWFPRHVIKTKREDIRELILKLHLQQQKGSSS
Platelet DG rel – inhibitors of platelet dense granule secretion, primary screen, cell-based, MLPCN, human platelets | inhibition, %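 (compounds screened at 7.5 µM in platelet-rich plasma)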 | human platelet-rich plasma, SFLLRN dense granule ATP release, luminescence | hit rate 0.22% among 300,000;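 active = mean replicate score, as percent of positive control, at or above 50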
SENP8 block-2 – SENP8 protease inhibitors, primary screen, biochemical, luminescence. hit rate 1.2% among 330,000. purified SENP8, Z-RLRGG-aminoluciferin cleavage. inhibition, % at 10 µM. Sentrin-specific protease 8 (Homo sapiens), Q96LD8; in the data active = inhibition above about 50%
SENP6 inh – SENP6 protease inhibitors, primary screen, biochemical, luminescence, uHTS | inhibition, % at 10 µM | hit rate 1.8% among 330,000 | Recombinant SENP6 catalytic domain, aminoluciferin luminescence | Sentrin-specific protease 6 (Homo sapiens), Q9GZR1;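 active = inhibition above about 50% at the single tested dose, limit read from the data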;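 also: plate controls were DMSO wells with enzyme for no effect and DMSO wells lacking enzyme for full effect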
SENP8 confirm – SENP8 protease inhibitors, retest, confirmation, biochemical, luminescence, single concentration; shares compounds with SENP7 block; Recombinant SENP8, Z-RLRGG-aminoluciferin luminescence, 60 min; inhibition, % at 12.5 µM; hit rate 40% among 6,200; AID 488912, 2010;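 active = mean inhibition across replicates above about 50%, limit read from the data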
SENP6 confirm – SENP6 protease inhibitors, confirmation, biochemical, luminescence, single concentration; shares compounds with SENP7 block; recombinant SENP6, Z-RLRGG-aminoluciferin luminescence; inhibition, % at 12.5 µM; hit rate 58% among 6,200; AID 488915, 2010
SENP7 confirm – SENP7 protease inhibitors, retest, confirmation, biochemical, luminescence, single concentration; inhibition, % at 12.5 µM; shares compounds with SENP7 block; recombinant SENP7, Z-RLRGG-aminoluciferin luminescence, 40 min; hit rate 69% among 6,200
Casp3 select – caspase-3 protease inhibitors, confirmation, selectivity assay for SENP inhibitor project, biochemical, single concentration; hit rate 60% among 6,200; inhibition, % at 12.5 µM; AID 488918, 2010; purified caspase-3, Z-DEVD-aminoluciferin luminescence, 60 min; shares compounds with SENP7 block;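 active = mean inhibition above about 50%, limit read from the data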;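 also: plate controls were enzyme with DMSO for no effect and wells without caspase-3 for full effect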
SENP luc ctr – luminescence interference (SENP counter-screen). hit rate 39% among 6,200. inhibition, % at 12.5 µM. Pre-incubated SENP8/Z-RLRGG-aminoluciferin, luciferase luminescence interference. shares compounds with SENP7 block;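 active = mean inhibition above about 50% when retested at one dose, limit read from the data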;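 also: plate controls were DMSO wells with completed reaction for no effect and substrate without enzyme for full effect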
* hit, by the source's call; nt = no result given.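 The calls were made as follows, unless noted: active = mean inhibition above about 50% in the one-dose retest (limit read from the data); inactive = the rest.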

SMILES	HSP90 refold inh	SENP8 block-1	SENP7 block	Platelet DG rel	SENP8 block-2	SENP6 inh	SENP8 confirm	SENP6 confirm	SENP7 confirm	Casp3 select	SENP luc ctr
CC(=O)Nc1ccc(NC(=S)NC(=O)c2oc3ccccc3c2C)cc1	1	16	4	3	8	13	nt	nt	nt	nt	nt
O=C(NN=Cc1ccccc1C(=O)O)c1cccc(S(=O)(=O)Nc2cccc(C(F)(F)F)c2)c1	nt	24	-6	nt	37	32	nt	nt	nt	nt	nt
O=C(/C=C/c1ccc2c(c1)OCO2)Nc1ccc(Cl)cn1	0	-373	54*	1	-2	4	-27	-17	9	6	-3
Cc1ccnc(Nc2cccnc2)n1	nt	8	nt	nt	nt	nt	nt	nt	nt	nt	nt
C(=C\c1nc(-c2ccccc2)no1)/c1ccccc1	-5	3	85*	5	75*	84*	75*	82*	94*	65*	59*
COc1cccc(NC(=O)CC(=O)c2ccc([N+](=O)[O-])cc2)c1	1	22	58*	-5	69*	71*	82*	80*	93*	72*	74*
CCOc1ccc(N=NC2C(=O)N(C(N)=S)N=C2C)cc1 (stereo not given)	9	14	88*	5	93*	97*	71*	97*	102*	97*	90*
COc1ccc(NC(=O)C2CCN(S(=O)(=O)c3ccc4c(c3)NC(=O)CO4)CC2)cc1	-3	1	-9	5	0	-21	nt	nt	nt	nt	nt
Cc1ccc(/C=C2\SC(=S)N(CCCC(=O)Nc3cccnc3)C2=O)cc1	11	18	61*	2	52*	58*	0	1	2	11	15
O=C(O)c1ccc(/C=N/N2CCN(c3ccccc3)CC2)cc1	7	17	72*	-2	62*	62*	7	12	16	6	8
COc1ccccc1/C=C1\SC(=S)N(CCC(=O)Nc2ccc(C(=O)O)c(O)c2)C1=O	1	20	8	-4	64*	72*	77*	76*	79*	15	81*
CC(=O)Nc1ccc(NC(=O)c2ccc(-c3ccccc3Cl)o2)cc1	nt	-55	-9	nt	-21	-19	nt	nt	nt	nt	nt
COc1cc(/C=N/Nc2nncc3ccccc23)cc(OC)c1OC	2	21	78*	11	59*	70*	77*	75*	94*	82*	71*
O=C(CNC(=O)c1ccccc1)N/N=C/C=C/c1ccccc1	4	4	1	-3	8	10	nt	nt	nt	nt	nt
Cc1ccccc1Nc1cc2ccccc2c(=O)[nH]1	7	1	95*	2	97*	91*	92*	98*	95*	96*	14
Cc1cc(C)c(C)c(S(=O)(=O)NCc2ccc(C(=O)N3CCN(C)CC3)cc2)c1C	1	8	3	-6	-1	1	nt	nt	nt	nt	nt
COc1cccc(NC(=O)Nc2cc(C(=O)O)ccc2N2CC3CC(C2)c2cccc(=O)n2C3)c1 (stereo not given)	2	2	6	6	9	-10	nt	nt	nt	nt	nt
COc1ccc2nc(NC(=O)c3cc(C)oc3C)sc2c1	2	-83	101*	47	90*	88*	-20	94*	102*	96*	63*
COc1ccc(-c2cc3c(nn2)-c2ccccc2C3=O)cc1	0	43*	99*	55*	96*	97*	-4	24	20	41	10
COc1ccc(C(=O)O/N=C(\C)c2nccs2)cc1	0	6	97*	-3	87*	79*	73*	96*	100*	96*	43
O=C(NCCc1nc2ccccc2[nH]1)C1CCC(=O)N(CCc2cccc(F)c2)C1 (stereo not given)	-1	2	5	5	6	6	nt	nt	nt	nt	nt
COc1cc(OC)c2c(c1)O/C(=C\c1ccccc1)C2=O	nt	-397	54*	-2	57*	68*	72*	68*	83*	47	72*
Nc1cccc2cc(-c3ccccc3)oc12	nt	-497	48	nt	36	55*	34	35	72*	32	53*
COc1ccc(NC(=O)C2CCC(N3C(=O)C4C5C=CC(C5)C4C3=O)CC2)cc1 (stereo not given)	0	20	2	-3	2	-7	nt	nt	nt	nt	nt
C/C(=N\Nc1nncc2ccccc12)c1ccc(C(C)(C)C)cc1	0	20	5	17	-6	-5	nt	nt	nt	nt	nt
SMILES	HSP90 refold inh	SENP8 block-1	SENP7 block	Platelet DG rel	SENP8 block-2	SENP6 inh	SENP8 confirm	SENP6 confirm	SENP7 confirm	Casp3 select	SENP luc ctr
COc1ccc(F)cc1-c1cc(NC(C)=O)c2ncc(-c3cccc(C(F)(F)F)c3)n2c1	nt	-500	nt	nt	nt	nt	nt	nt	nt	nt	nt
c1ccc(-c2noc(-c3ccc4c(c3)OCO4)n2)cc1	-1	-8	100*	24	93*	97*	92*	88*	96*	94*	31
CC(=O)Oc1cccc(/C=C2\C=C(c3ccc(C)cc3)OC2=O)c1	5	-63	-4	7	-12	3	nt	nt	nt	nt	nt
CC(=O)ONC(=Nc1ccccc1)c1nonc1N	7	5	2	-5	-4	-30	nt	nt	nt	nt	nt
COc1ccccc1C1(O)CC2CCC(C1)N2S(=O)(=O)c1ccc(C(C)=O)cc1 (stereo not given)	-1	19	59*	-4	-7	-12	4	3	10	6	0
Cc1ccc2oc(-c3cccc(NC(=S)NC(=O)/C=C/c4ccco4)c3)nc2c1	8	-17	18	18	56*	57*	-24	-8	4	16	11
Cc1sc(NC(=O)c2ccco2)nc1-c1ccccc1	0	-381	7	3	26	51*	47	44	72*	33	61*
N/C(=N\OC(=O)c1ccccc1Cl)c1ccncc1	-3	14	49	-1	37	15	nt	nt	nt	nt	nt
Cc1c(NC(=O)C(C)OC(=O)c2cccnc2Cl)c(=O)n(-c2ccccc2)n1C (stereo not given)	nt	13	8	nt	9	8	nt	nt	nt	nt	nt
